Assay outcomes from PubChem.
D1 ag – Allosteric Agonists of the Human D1 Dopamine Receptor: qHTS | D(1A) dopamine receptor (Homo sapiens), P21728 | HEK293 T-REx D1 cells, calcium flux, agonist mode | activation, % at 2 µM | 360,000 tested, 1% active; further: 0% is about no effect
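Inducible HEK293 T-REx D1 cells, force-coupled to calcium signalling, were plated at 4000 cells/well with tetracycline and held overnight at 30 C. After no-wash calcium dye loading, compound-evoked calcium rise over 180 s flagged agonists.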
Epigenetic reg – Quantitative High-Throughput Screen for Regulators of Epigenetic Control | murine LDR cells, GFP reporter derepression, 30 h | Potency, µM (doses to about 53.9 µM), inactives show top-dose GFP activation, most hits filed as activators | 280,000 tested, 0.2% active | AID 1865, 2009; active means well fitted activation curve with a large enough effect; inconclusive means small, poorly fitted or top-dose-only effect; further: potency means the concentration at half of the fitted maximal effect; % of control where 0% means no effect; nearly all actives have a fitted effect of over 60% in size
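Murine LDR cells carrying a silenced, genomically integrated CMV-driven GFP reporter were exposed to compound for 30 hours at 37 C. After PBS washes, GFP-positive cells (20–120 um objects) were counted by laser-scanning microplate cytometry.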
D1 potentiator – Potentiators of Human D1 Dopamine Receptor: qHTS | D(1A) dopamine receptor (Homo sapiens), P21728 | HEK293 TREx D1 cells, calcium flux, dopamine EC20 potentiation | potentiation, % at 10 µM | 360,000 tested, 0.036% active | AID 504651, 2011; in the data active means potentiation above about 30%; further: 0% is about no effect
D1 antagonist – Antagonist of Human D 1 Dopamine Receptor: qHTS | HEK293 TREx D1 cells, calcium flux, dopamine EC80; stronger effect = lower value | activity change, negative = inhibition, % at 10 µM | 360,000 tested, 3.2% active | AID 504652, 2011; in the data active means activity change below about -30%; further: on the % scale 0 is the no-effect control and ±100 the full control effect
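Tetracycline-induced HEK293 Trex D1 cells, force-coupled to calcium, dye-loaded; compounds added and read 180 s, then EC80 dopamine added and calcium flux tracked kinetically another 180 s.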
TRHR PAM – qHTS for Small Molecule Agonists and Allosteric Enhancers of Human TRH Receptor: Primary Screen for Enhancers; TRHR cells, fluo-8 calcium fluorescence, EC20 TRH enhancement; Thyrotropin-releasing hormone receptor (Homo sapiens), P34981; enhancement, % at 2 µM; 360,000 tested, 0.66% active; in the data active means enhancement above about 30%; further: 0% is about no effect
Target sequence (P34981 whole entry, looked up): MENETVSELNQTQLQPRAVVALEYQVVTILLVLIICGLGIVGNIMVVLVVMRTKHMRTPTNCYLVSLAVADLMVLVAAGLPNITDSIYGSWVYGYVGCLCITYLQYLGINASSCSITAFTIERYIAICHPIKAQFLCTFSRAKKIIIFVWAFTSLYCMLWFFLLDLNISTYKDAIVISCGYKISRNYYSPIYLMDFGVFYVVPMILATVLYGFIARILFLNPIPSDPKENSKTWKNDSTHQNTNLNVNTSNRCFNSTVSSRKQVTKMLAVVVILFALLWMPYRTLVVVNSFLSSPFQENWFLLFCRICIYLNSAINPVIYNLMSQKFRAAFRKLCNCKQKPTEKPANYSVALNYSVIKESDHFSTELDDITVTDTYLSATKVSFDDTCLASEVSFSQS
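Enhancer read-out: after compound pinning and an initial kinetic agonist-mode read, an EC20 of TRH (10 nM final) was injected and fluo-8 calcium signal (Ex 480/Em 530) followed at 1 s/cycle for 100 cycles in TRHR-expressing cells.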
TRHR ag – qHTS for Small Molecule Agonists and Allosteric Enhancers of Human TRH Receptor: Primary Screen for Agonists; Thyrotropin-releasing hormone receptor (Homo sapiens), P34981; TRHR cells, calcium flux fluo-8, FDSS agonist mode; activation, % at 2 µM; 360,000 tested, 0.18% active; AID 493084, 2011; further: 0% is about no effect
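Fluo-8-loaded TRHR cells; 10 s baseline, compound added, kinetic Ca2+ fluorescence read 1/s, agonist mode.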
The depositor's hits bear a star; ! = not active in a repeat. Shown are actives, neighbours in structure and some others; about 4.6% of the full set was active somewhere. Unless noted, no stated cut-off is given here; in the data, active means activation above about 30%; inactive means the rest.

Cc1ccc(S(=O)(=O)NCC(=O)OCc2cc(=O)oc3cc(C)ccc23)cc1 was read as D1 ag 4, D1 potentiator -7, D1 antagonist -27, TRHR PAM 2 and TRHR ag 0.
Screening Cc1ccc(-c2csc(NC(=O)c3c(C)noc3C)n2)cc1 returned D1 ag 1, D1 potentiator 5, D1 antagonist -14, TRHR PAM 2 and TRHR ag -1.
For COc1cc(/C=C2\SC(=S)N(C(C(=O)O)c3ccccc3)C2=O)ccc1O (centres undefined) the results were D1 ag 82*, Epigenetic reg 0%, D1 potentiator 13, D1 antagonist 16, TRHR PAM 0 and TRHR ag 50*.
CC(Sc1nnc(NCc2ccccc2)s1)C(=O)Nc1ccc2c(c1)C(=O)c1ccccc1C2=O (centres undefined) was read as D1 ag 4, Epigenetic reg 0%, D1 potentiator -6, D1 antagonist -33*, TRHR PAM 0 and TRHR ag 0.
For COc1ccccc1/C=N/NC(=O)c1ccc(NC(=O)c2ccccc2Br)cc1 the results were D1 ag 10, Epigenetic reg -5%, D1 potentiator -2, D1 antagonist -28, TRHR PAM 4 and TRHR ag 0.
For Cc1cc2c(cc1S(=O)(=O)N(C)CC(=O)Nc1cccc(C#N)c1)OCC(=O)N2 the results were D1 ag 2, Epigenetic reg 0%, D1 potentiator -3, D1 antagonist 10, TRHR PAM 2 and TRHR ag 0.
COc1cccc(C(C)NC(=S)NCc2ccc(F)cc2)c1 (centres undefined) was read as D1 ag 16, D1 potentiator -1, D1 antagonist -3, TRHR PAM -9 and TRHR ag 1.
Nn1c(SCC(=O)Nc2ccc(F)c(F)c2)nnc1C1CCCCC1 was read as D1 ag 4, Epigenetic reg 5%, D1 potentiator -6, D1 antagonist -53*, TRHR PAM -2 and TRHR ag 0.
CCCC(=O)C1=C(O)C(C(=O)OC)C(C)(C)CC1=Nc1ccccc1 (centres undefined) was read as D1 ag 1, Epigenetic reg 1%, D1 potentiator -3, D1 antagonist -46*, TRHR PAM -4 and TRHR ag 0.
Screening CCOc1ccccc1NS(=O)(=O)c1ccc2[nH]c(=O)[nH]c2c1 returned D1 ag 0, D1 potentiator -1, D1 antagonist 3, TRHR PAM -10 and TRHR ag 0.
`COc1cc(C)c(C)cc1S(=O)(=O)Nc1cccc(-c2ccc(N3CCOCC3)nn2)c1` gave D1 ag -2, Epigenetic reg 8%, D1 potentiator -3, D1 antagonist -69*, TRHR PAM -23 and TRHR ag 0.
Screening COc1ccc(C)cc1NCc1cc(=O)oc2cc(-c3ccccc3)c(O)cc12 returned D1 ag 2, Epigenetic reg 3%, D1 potentiator -1, D1 antagonist -30*, TRHR PAM 1 and TRHR ag 1.
`CC(=O)N1c2ccc(S(=O)(=O)NCC3CCC(C(=O)Nc4cc(C)ccc4C)CC3)cc2CC1C` (centres undefined) gave D1 ag 1, Epigenetic reg 1%, D1 potentiator 0, D1 antagonist -7, TRHR PAM -3 and TRHR ag 0.
For CC(OC(=O)C1CCN(c2ccc(C(F)(F)F)cn2)CC1)C(=O)Nc1ccc(S(N)(=O)=O)cc1 (centres undefined) the results were D1 ag 1, D1 potentiator -8, D1 antagonist -3, TRHR PAM 28 and TRHR ag -1.
For O=C(Cc1cccc(C(F)(F)F)c1)Nc1ccc(S(=O)(=O)N2CCCC2)cc1 the results were D1 ag 3, D1 potentiator -3, D1 antagonist 15, TRHR PAM -7 and TRHR ag 1.
`CN(C(=O)CSc1nc2ccc(NC(=O)CCc3ccccc3)cc2s1)c1ccccc1` gave D1 ag 2, Epigenetic reg 1%, D1 potentiator 1, D1 antagonist -17, TRHR PAM -2 and TRHR ag 0.
CCOc1cc(C)c(S(=O)(=O)Nc2ccc3cn[nH]c3c2)cc1C was read as D1 ag 33*, Epigenetic reg 7%, D1 potentiator 3, D1 antagonist -13, TRHR PAM 2 and TRHR ag 0.
Screening O=C(N/N=C/c1ccc(O)cc1)c1ccc(COc2cc(Cl)ccc2Cl)o1 returned D1 ag 43*, Epigenetic reg 5%, D1 potentiator -4, D1 antagonist -8, TRHR PAM -6 and TRHR ag 0.
Screening Cc1oc2cc(O)ccc2c(=O)c1Oc1ccc(F)cc1 returned D1 ag 2, D1 potentiator -3, D1 antagonist 7, TRHR PAM 6 and TRHR ag -1.
`CC[N+](CC)(CC)CC(=O)Nc1ccc(SC(F)F)cc1` gave D1 ag 0, Epigenetic reg 2%, D1 potentiator 0, D1 antagonist 9, TRHR PAM 0 and TRHR ag -1.
`CCOC(=O)N1CCC(NC(=O)c2ccc(CNS(=O)(=O)c3ccc(F)cc3)cc2)CC1` gave D1 ag 4, Epigenetic reg -1%, D1 potentiator -5, D1 antagonist -34*, TRHR PAM -7 and TRHR ag 0.
O=C(Nc1ccccc1C(F)(F)F)NC1CCCCCCC1 was read as D1 ag 3, Epigenetic reg -10%, D1 potentiator -5, D1 antagonist -31*, TRHR PAM -4 and TRHR ag 1.
Screening COc1ccc([C@H]2CC(=O)C=C(c3cc(OC)ccc3OC)C2)cc1 returned D1 ag 0, D1 potentiator -3, D1 antagonist -35*, TRHR PAM 0 and TRHR ag 0.
Cc1oc2c(c1C(=O)Nc1ccccc1Br)C1=NCCN1C=N2 was read as D1 ag -1, Epigenetic reg 0%, D1 potentiator -3, D1 antagonist -5, TRHR PAM -3 and TRHR ag 0.
`CC(=O)N(OCc1ccccc1)[C@@H]1c2cc(C#N)ccc2OC(C)(C)[C@H]1O` gave Epigenetic reg 5%.
